High-throughput results from PubChem.
VLA-4 inh: inhibition in a human VLA-4 binding assay; VLA-4 expressing cells, ligand binding flow cytometry; actives 0.2% (n = 330,000); inhibition, % (about 7 µM as worked out from the volumes in the protocol); AID 2557; in the data active = inhibition above about 50%
Bfl-1 A1 inh: inhibitors of the anti-apoptotic protein A1, read as caspase activation | caspase activation, % (test concentration not listed) | MEF A1-2A-BIM cells, Caspase-Glo 3/7 luminescence, 3 h; percent of clofoctol response, vehicle zero | actives 0.066% (n = 330,000);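 active = over half of replicate activation scores above 10%, or exactly half above 10 with the replicate mean above 10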
ALR inh: blocks human ALR sulfhydryl oxidase activity | actives 3.8% (n = 290,000) | P55789 | purified ALR, DTT oxidation, H2O2 HRP-luminol luminescence | AID 485317 | inhibition, % (no concentration beside the values);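 active = mean replicate inhibition above about 79%, with every replicate also reaching it, limit read from the data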
Target sequence (P55789 whole entry, looked up): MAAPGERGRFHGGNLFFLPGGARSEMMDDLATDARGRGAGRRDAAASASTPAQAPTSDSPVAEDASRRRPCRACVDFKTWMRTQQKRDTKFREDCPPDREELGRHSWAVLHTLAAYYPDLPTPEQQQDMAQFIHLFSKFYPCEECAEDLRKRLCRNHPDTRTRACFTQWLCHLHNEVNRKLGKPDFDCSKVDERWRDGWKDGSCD
AHR activator: human AHR activation. AHR-responsive luciferase reporter cells, luminescence. activation, % at 5 µM. actives 2.5% (n = 320,000); in the data active = activation above about 47%
Efflux pump mplx: inhibitors of Candida antifungal efflux pumps expressed in yeast; S. cerevisiae Candida pump triplex, Nile Red efflux; inhibition, % at 10 µM; actives 0.44% (n = 330,000);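 active = plate passing quality check with inhibition over a set limit, or well fluorescence over plate mean plus 4 SD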;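 note: Nile Red retained in pooled yeast measured as flow cytometry median fluorescence; higher means more Nile Red kept so more efflux inhibition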
SUMO Mot1 rescue: blocks SUMOylation pathway, rescuing yeast Mot1-301 growth | S. cerevisiae Mot1-301 growth rescue, ATP luminescence, 38.5C; percent above DMSO median, 100 means doubled | growth rescue, % at 18.8 µM | actives 1% (n = 320,000);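 active = every valid replicate shows activation above 250% relative to neutral control wells; inactive = the rest, any valid replicate at or below 250%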
A number is an active result; - = inactive; ? = inconclusive; . = no result given. A selection: hits, their analogues and other compounds. The true share with any hit is near 7.2%.

SMILES	VLA-4 inh	Bfl-1 A1 inh	ALR inh	AHR activator	Efflux pump mplx	SUMO Mot1 rescue
CC(=O)N1CCN(C(=O)CCC(=O)O)CC1	-	-	-	-	-	-
Fc1ccc(/C=N/Nc2nc3ccccc3[nH]2)cc1F	-	-	-	49	-	-
COc1ccnc2c1c(=O)n(Cc1ccc(F)cc1)c(=O)n2C	-	-	.	-	-	-
NS(=O)(=O)c1cccc(NC(=O)CN2CCC(Cc3ccccc3)CC2)c1	-	-	.	-	-	-
NNc1ncnc2c1cnn2-c1ccccc1	-	-	-	60.8	-	-
O=C(c1cccc(O)c1)N1CCN(C(=O)C2CC2)CC1	-	-	.	-	-	-
O=C(Nc1ccn(Cc2ccc(Cl)cc2)n1)c1ccccc1	-	-	.	-	-	-
CCC(C)N(C(=O)CSc1nc(C)c(C)c(C)c1C#N)C1CCS(=O)(=O)C1 (stereo not drawn)	-	-	-	-	-	-
COC(CNC(=O)C1CCC(CNS(=O)(=O)c2c(C)cc(C)cc2C)CC1)OC (stereo not drawn)	-	-	.	-	-	-
O=C(CSCc1ccc(Cl)cc1)Nc1ccc(O)cc1C(=O)O	-	-	96	-	-	-
Nc1nonc1-n1nnc(C(=O)N/N=C/c2ccncc2)c1CSc1ccccc1	-	-	-	-	-	-
CC1=NN(c2ccccc2)C(=O)C1/C=C1\NC(=S)NC1=O (stereo not drawn)	-	-	89	-	-	-
COc1ccc(-n2c(SCC(=O)Nc3cccc4ccccc34)nc(O)cc2=O)cc1	-	-	99	-	-	320
Cn1c(=O)c2c(ncn2CC(=O)N(Cc2ccccc2)c2ccccn2)n(C)c1=O	-	-	-	-	-	298.6
Oc1cccc(NC(=S)N=Nc2c(O)[nH]c3ccccc23)c1	-	-	99	-	-	-
CCOc1ccccc1OCCCC(=O)Nc1cc(S(=O)(=O)N2CCOCC2)ccc1OC	-	-	-	-	-	-
COc1cc(OC)cc(C(=O)Nc2cc(NC(=O)c3ccco3)ccc2OC)c1	-	-	-	55	-	-
CCn1c(/N=C/c2ccccc2NS(=O)(=O)c2ccc(C)cc2)nc2ccccc21	-	-	-	-	-	-
CCOC(=O)C1=C(C)N=c2s/c(=C\c3ccc(OCC(=O)O)cc3)c(=O)n2C1c1ccccc1 (stereo not drawn)	-	-	98	-	-	-
CCN1CCN(C(=O)CS(=O)(=O)Cc2nc(-c3cccc(OC)c3)oc2C)CC1	-	-	98.8	-	-	-
Cc1ccc(C)c(/C=C/C(=O)c2ccccc(=O)c2O)c1	-	-	97	-	-	-
O=C(Nc1ccccc1Cl)c1cc2ccccc2o/c1=N\O	-	-	-	76	-	-
O=C(CCc1ccncc1)N1CCCC(Nc2ccc(F)cc2)C1 (stereo not drawn)	-	-	-	-	-	-
O=C(O)c1cc(N/N=C/c2ccc3c(c2)OCO3)ccc1Cl	-	-	-	-	-	-
O=P(Cc1nnco1)(c1ccccc1)c1ccccc1	-	-	-	-	-	339.8
SMILES	VLA-4 inh	Bfl-1 A1 inh	ALR inh	AHR activator	Efflux pump mplx	SUMO Mot1 rescue
CCOC(=O)n1c(=O)n(Cc2ccc(Cl)c(Cl)c2)c2ccccc21	-	-	-	-	-	-
O=C(CSc1nc(=O)n(CCCN2CCOCC2)c2c1CCCC2)Nc1cccc(F)c1	-	-	?	-	-	-
CC1CCc2c(sc(NC(=O)CSc3ncnc4c3cnn4-c3ccccc3Cl)c2C#N)C1 (stereo not drawn)	-	-	-	-	-	-
COc1cc2c(cc1OC)CN(C(=O)C1CCN(S(=O)(=O)c3ccccc3F)CC1)CC2	-	-	-	-	-	-
CCN(CC(=O)Nc1c(F)cccc1F)C(=O)/C=C/c1ccc(OCC#N)c(OC)c1	-	-	-	-	-	-
c1ccc(Nc2ccccn2)cc1	-	-	-	-	-	.
Cc1ccc(C)c(OCCCN2CCCC2)c1	-	-	-	-	-	-
